STK33 kin inh = inhibitors of human STK33 kinase | ADP-Glo luminescence, MBP substrate | hit rate 0.44% among 27,000 | inhibition, % at 12.5 µM | Q9BYT3; in the data active means inhibition above about 20%
Target sequence (Q9BYT3 whole entry, looked up): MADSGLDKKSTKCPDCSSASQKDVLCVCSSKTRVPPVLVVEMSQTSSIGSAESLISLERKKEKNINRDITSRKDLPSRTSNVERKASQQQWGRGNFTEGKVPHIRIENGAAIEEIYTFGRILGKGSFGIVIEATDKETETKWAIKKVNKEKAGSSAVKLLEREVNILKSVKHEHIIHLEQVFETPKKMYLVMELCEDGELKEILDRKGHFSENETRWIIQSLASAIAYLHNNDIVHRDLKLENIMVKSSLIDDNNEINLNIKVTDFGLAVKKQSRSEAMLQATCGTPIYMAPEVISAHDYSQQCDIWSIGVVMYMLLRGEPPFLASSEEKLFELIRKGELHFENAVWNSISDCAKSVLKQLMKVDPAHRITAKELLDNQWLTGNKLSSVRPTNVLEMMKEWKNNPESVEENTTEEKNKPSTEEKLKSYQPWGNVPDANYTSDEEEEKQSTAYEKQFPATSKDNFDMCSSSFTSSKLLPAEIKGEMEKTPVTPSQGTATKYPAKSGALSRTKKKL
NOMO-1 viab = STK33 inhibitor candidate reducing NOMO-1 cell viability. hit rate 7.5% among 37,000. NOMO-1 AML viability, CellTiter-Glo luminescence, 72 h. inhibition, % (concentration not given with the values); in the data active means inhibition above about 80%
PD-1 reversal = activators reversing PD-1 mediated T-cell inhibition; primary human CD4 T cells, PD-L1 beads, CellTiter-Glo 96 h; activation, % (concentration not given with the values); 29,000 tested, under 10 active; AID 2316; call rule not given here
Large screens that a line does not name were inactive. The full list was thinned out, with hits kept by preference.

CC(C)(C)c1ccc(OCC(N)=NC(=O)c2ccc(OC(F)(F)F)cc2)cc1	NOMO-1 viab 136 (no result: STK33 kin inh)
O=C(COc1cc(O)c2c(=O)c3ccccc3oc2c1)c1cccc([N+](=O)[O-])c1	none
COc1ccc(NC(=O)Nc2cccc3c2O[C@@H](CN(C)Cc2ccc(C(=O)Nc4ccccc4N)cc2)[C@@H](C)CN([C@@H](C)CO)C3=O)cc1	NOMO-1 viab 128.8 (no result: STK33 kin inh)
CC(C)NC(=O)Nc1ccc2c(c1)CC(=O)N([C@@H](C)CO)C[C@@H](C)[C@@H](CN(C)Cc1ccc(Oc3ccccc3)cc1)O2	NOMO-1 viab 89
Cc1ccc(NC(=O)Cn2cc([N+](=O)[O-])cn2)cc1Cl	none
CSc1ccccc1NC(=O)CN(c1ccc(I)cc1)S(C)(=O)=O	none (no result: PD-1 reversal)
COC(=O)c1ccc(NC(=O)CN(c2ccc(F)cc2)S(C)(=O)=O)cc1	none
C[C@@H]1CN([C@H](C)CO)C(=O)c2cccc(NC(=O)Nc3ccc(C(F)(F)F)cc3)c2O[C@H]1CN(C)Cc1ccc(-c2ccccc2)cc1	NOMO-1 viab 110 (no result: PD-1 reversal)
C[C@H]1CN([C@@H](C)CO)C(=O)c2cc(NC(=O)Nc3ccccc3)ccc2O[C@H]1CN(C)C(=O)Nc1ccc(C(F)(F)F)cc1	none (no result: STK33 kin inh, PD-1 reversal)
CCCCCCCCCC(O)CC(O)CC(O)CC1CC=CC(=O)O1 (stereo not given)	NOMO-1 viab 114.8
CC12CCC(=O)C=C1CCC1(C)C2(C)CCC2(C)C(C(=O)CO)CCC21C (stereo not given)	NOMO-1 viab 93.7
Cc1ccc(S(=O)(=O)Nc2ccc3c(c2)CC(=O)N([C@H](C)CO)C[C@@H](C)[C@@H](CN(C)Cc2ccccc2)O3)cc1	NOMO-1 viab 85
Cc1noc(C)c1NC(=O)N(C)C[C@@H]1Oc2c(NS(=O)(=O)c3cccs3)cccc2C(=O)N([C@@H](C)CO)C[C@H]1C	none (no result: STK33 kin inh)
C[C@H]1CN([C@@H](C)CO)C(=O)Cc2cc(NC(=O)NC3CCCCC3)ccc2O[C@@H]1CN(C)C(=O)Nc1ccc(F)cc1	none
CC1(C)C(=O)C=C[C@@]2(C)C1C=C[C@]1(C)C2CC[C@@]2(C)[C@H](c3ccoc3)OC(=O)C3OC321 (stereo not given in full)	NOMO-1 viab 106.7 (no result: PD-1 reversal)
Cc1ccc(S(=O)(=O)Nc2ccc3c(c2)C(=O)N([C@@H](C)CO)C[C@@H](C)[C@H](CN(C)Cc2ccc(-c4ccccc4)cc2)O3)cc1	NOMO-1 viab 123 (no result: STK33 kin inh)
COc1ccc(NC(=O)c2ccc(OC(C)C(=O)Nc3ccccc3C(F)(F)F)cc2)cc1Cl (stereo not given)	none
COc1ccc(NC(=O)Nc2cccc3c2O[C@@H](CN(C)Cc2ccc(C(F)(F)F)cc2)[C@@H](C)CN([C@H](C)CO)C3=O)cc1	none (no result: STK33 kin inh)
C[C@@H]1CN([C@@H](C)CO)C(=O)c2cc(NS(=O)(=O)c3cn(C)cn3)ccc2O[C@H]1CN(C)Cc1ccc(Cl)c(Cl)c1	none (no result: STK33 kin inh)
O=C(Cn1cc([N+](=O)[O-])cn1)Nc1ccc(F)cc1	none
C[C@@H]1CN([C@@H](C)CO)C(=O)c2cc(NC(=O)CCCCCC(=O)Nc3ccccc3N)ccc2O[C@H]1CN(C)Cc1ccccc1	none (no result: STK33 kin inh)
COc1ccc(NC(=O)Nc2cccc3c2O[C@@H](CN(C)Cc2ccc(C(=O)Nc4ccccc4N)cc2)[C@H](C)CN([C@@H](C)CO)C3=O)cc1	NOMO-1 viab 125.9 (no result: STK33 kin inh)
CS(=O)(=O)N(CC(=O)Nc1ccc(I)cc1)c1ccc(Cl)c(Cl)c1	NOMO-1 viab 90
COC(=O)c1cc(NC(=O)CSC2=NCCS2)cc(C(=O)OC)c1	NOMO-1 viab 93 (no result: PD-1 reversal)
Cc1cc(-c2cccs2)c(C#N)c(SCC(=O)Nc2cccc(F)c2)n1	none
COC(=O)c1ccc(NC(=O)CSc2nnc(C)s2)cc1	none
CC(C)NC(=O)N(C)C[C@@H]1Oc2c(NS(=O)(=O)c3cccs3)cccc2C(=O)N([C@@H](C)CO)C[C@H]1C	none (no result: STK33 kin inh)
C[C@@H]1CN([C@H](C)CO)C(=O)Cc2cc(NC(=O)Nc3ccc(F)cc3)ccc2O[C@H]1CN(C)Cc1ccc(Oc2ccccc2)cc1	NOMO-1 viab 123
C[C@H](CO)N1C[C@H](C)[C@H](CN(C)Cc2ccccc2)Oc2ccc(NC(=O)Nc3ccc(F)cc3)cc2CC1=O	none
Cc1ccc(C(=O)CSc2nnc(-c3ccco3)o2)o1	none
CCOc1ccc2nc(C34CC5CC(CC(C5)C3)C4)ccc2c1	none (no result: STK33 kin inh)
CC1(C)Cc2nc3sc4c(SCC(=O)NCc5ccccc5)ncnc4c3cc2CO1	NOMO-1 viab 119.1
C[C@@H]1CN([C@H](C)CO)C(=O)Cc2cc(NC(=O)CCCCCC(=O)Nc3ccccc3N)ccc2O[C@H]1CN(C)C	none (no result: STK33 kin inh)
C[C@@H]1CCCCO[C@H](CN(C)C(=O)c2ccccc2)[C@@H](C)CN([C@H](C)CO)C(=O)c2cc(NC(=O)Cc3ccccc3)ccc2O1	none
Cc1ccc(S(=O)(=O)Nc2ccc3c(c2)C(=O)N([C@@H](C)CO)C[C@H](C)[C@H](CN(C)Cc2ccc(-c4ccccc4)cc2)O3)cc1	none
C[C@H]1CN([C@@H](C)CO)C(=O)Cc2cc(NC(=O)Nc3ccc4c(c3)OCO4)ccc2O[C@H]1CN(C)S(=O)(=O)c1ccc(F)cc1	NOMO-1 viab 128 (no result: STK33 kin inh, PD-1 reversal)
C[C@@H]1CN([C@@H](C)CO)C(=O)c2cc(NS(=O)(=O)c3ccccc3)ccc2O[C@@H]1CN(C)C(=O)Nc1ccc(F)cc1	none
Cc1ccc(Cl)cc1NC(=O)CSc1nnc(-c2ccccc2)n1-c1ccccc1	none
C[C@@H]1CN([C@@H](C)CO)C(=O)Cc2cc(NC(=O)Nc3ccc4c(c3)OCO4)ccc2O[C@@H]1CN(C)S(=O)(=O)c1ccc(F)cc1	none (no result: STK33 kin inh)
COc1cc(OC)c(C2=NOC(C(=O)NCc3ccco3)C2)cc1Cl (stereo not given)	NOMO-1 viab 129
CCn1c(SCC(=O)Nc2ccccc2C)nnc1-c1ccc(Br)cc1	none
O=C(CSc1nnc(-c2cccc(Cl)c2)n1-c1ccccc1)Nc1ccccc1-c1ccccc1	NOMO-1 viab 142
CS(=O)(=O)N(CC(=O)Nc1ccc(I)cc1)c1ccc2c(c1)OCCO2	none
C[C@H]1CN([C@@H](C)CO)C(=O)c2cc(NC(=O)Nc3ccccc3)ccc2O[C@H]1CN(C)C(=O)NC1CCCCC1	none
CC(C)(C)c1ccc(OCC(=O)Nc2ccc(C(=O)Nc3ccccc3C(=O)O)cc2)cc1	none
O=C(CSc1ccc(F)cc1Cl)C12CC3CC(CC(C3)C1)C2	none (no result: STK33 kin inh)
COc1ccc(N(CC(=O)Nc2ccc(I)cc2)S(C)(=O)=O)cc1Cl	none
COc1ccc(S(=O)(=O)Nc2ccc3c(c2)CC(=O)N([C@H](C)CO)C[C@H](C)[C@H](CN(C)Cc2ccc(-c4ccccc4)cc2)O3)cc1	NOMO-1 viab 88.3 (no result: PD-1 reversal)
C[C@H]1CN([C@@H](C)CO)C(=O)c2cccc(NC(=O)c3nc4ccccc4s3)c2O[C@@H]1CN(C)Cc1ccc(Oc2ccccc2)cc1	none (no result: STK33 kin inh)
O=C(Nc1ccc(NC(=O)c2ccccc2O)cc1)c1ccc(Cl)cc1	none
COC(=O)c1ccc(CSc2nnc(-c3ccccc3)o2)o1	none
C[C@@H]1CCCCO[C@@H](CN(C)S(=O)(=O)c2ccc(F)cc2)[C@@H](C)CN([C@H](C)CO)C(=O)c2cc(NC(=O)c3ccncc3)ccc2O1	none
